Holding throughout (details): mRNA level, 48 h; actives raise or lower the signal
Read-out in assay [1]: ABC Transporter (ABCC2), ABCC2 (gene 1244)
Kind of assay: LTEA_HepaRG_ABCC2: Life Technologies and Expression Analysis (LTEA) Assay for ABC Transporter (ABCC2) using HepaRG (AID 2283464). The essentials: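 Endpoint is ABCC2 transcript level from qRT-PCR, normalized to three housekeeping genes and fitted bidirectionally relative to DMSO. Human HepaRG cells received test chemical for 48 h at up to 100 uM (8 points, half-log steps, 0.5% DMSO), duplicate wells.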

Read-out in assay [2]: Broad substrate specificity ATP-binding cassette transporter ABCG2 (Homo sapiens) (UniProt Q9UNQ0)
Description: LTEA_HepaRG_ABCG2: Life Technologies and Expression Analysis (LTEA) Assay for ABC Transporter (ABCG2) using HepaRG (AID 2283465). The essentials:
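HepaRG, 48 h exposure, 8-pt half-log series from 100 uM, 0.5% DMSO vehicle, duplicates. Readout: ABCG2 transcript by qRT-PCR (Fluidigm array), housekeeping-normalized; bidirectional curve fit relative to DMSO baseline.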

Read-out in assay [3]: ATP-citrate lyase (ACLY), ACLY (gene 47)
Description: LTEA_HepaRG_ACLY: Life Technologies and Expression Analysis (LTEA) Assay for ATP-citrate lyase (ACLY) using HepaRG (AID 2283466). In outline: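 qRT-PCR readout of ACLY transcript after 48 h chemical treatment of HepaRG cells; expression normalized to three housekeeping genes. Eight-point half-log series, highest 100 uM, 0.5% DMSO vehicle. Gain or loss fitted against DMSO baseline.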

Read-out in assay [4]: Peroxisomal acyl-coenzyme A oxidase 1 (ACOX1) gene, ACOX1 (gene 51)
Description: LTEA_HepaRG_ACOX1: Life Technologies and Expression Analysis (LTEA) Assay for Peroxisomal acyl-coenzyme A oxidase 1 (ACOX1) gene using HepaRG (AID 2283467). In outline:
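HepaRG, 48 h chemical exposure, 8-pt half-log series from 100 uM top, 0.5% DMSO vehicle, duplicates. Readout: ACOX1 mRNA by Fluidigm qRT-PCR, housekeeping-normalized; bidirectional fit vs DMSO baseline.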

Read-out in assay [5]: Alkaline Phosphatase, Placental (ALPP) gene, ALPP (gene 250)
Description: LTEA_HepaRG_ALPP: Life Technologies and Expression Analysis (LTEA) Assay for Alkaline Phosphatase, Placental (ALPP) gene using HepaRG (AID 2283468). In outline: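 ALPP transcript level, measured by qRT-PCR and normalized to three housekeeping genes (ACTB, GAPDH, POLR2A), after 48 h dosing of differentiated HepaRG in serum-free induction medium. Top concentration 100 uM with half-log dilutions (8 points, 0.5% DMSO, duplicates); bidirectional fitting relative to DMSO.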

Read-out in assay [6]: Bcl-2 (BAD) gene, BAD (gene 572)
Description: LTEA_HepaRG_BAD: Life Technologies and Expression Analysis (LTEA) Assay for Bcl-2 (BAD) gene using HepaRG (AID 2283469). The essentials: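 HepaRG, 48 h exposure, 8-pt half-log curve from 100 uM in 0.5% DMSO, duplicates. Readout: TaqMan qRT-PCR for BAD mRNA, housekeeping-normalised (ACTB/GAPDH/POLR2A); gain or loss fitted against DMSO baseline.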

Read-out in assay [7]: Bcl-2 (BAX) gene, BAX (gene 581)
Description: LTEA_HepaRG_BAX: Life Technologies and Expression Analysis (LTEA) Assay for Bcl-2 (BAX) gene using HepaRG (AID 2283470). The essentials:
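qRT-PCR read-out of BAX mRNA, normalized to three housekeeping genes, after 48 h chemical exposure of human HepaRG cells in serum-free induction medium; eight-point half-log series, top 100 uM, 0.5% DMSO vehicle; bidirectional fit versus DMSO.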

Read-out in assay [8]: adenosine kinase (ADK) gene, ADK (gene 132)
Description: LTEA_HepaRG_ADK: Life Technologies and Expression Analysis (LTEA) Assay for adenosine kinase (ADK) gene using HepaRG (AID 2283471). In outline: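 Following 48 h exposure of HepaRG cells in 0.5% DMSO (top concentration 100 uM, duplicate wells), ADK mRNA induction or suppression was measured by qRT-PCR, normalised to ACTB/GAPDH/POLR2A, and fitted bidirectionally relative to vehicle.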

Read-out in assay [9]: Alpha-fetoprotein (AFP) gene, AFP (gene 174)
Kind of assay: LTEA_HepaRG_AFP: Life Technologies and Expression Analysis (LTEA) Assay for Alpha-fetoprotein (AFP) gene using HepaRG (AID 2283472). In outline:
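qRT-PCR (Fluidigm TaqMan) readout of AFP transcript, normalized to three housekeeping genes, fitted bidirectionally against 0.5% DMSO baseline. HepaRG cells received chemicals for 48 h in serum-free induction medium, top concentration 100 uM, half-log steps.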

Read-out in another assay: BCL2L11 (gene 10018)
Description: LTEA_HepaRG_BCL2L11: Life Technologies and Expression Analysis (LTEA) Assay for Bcl-2 (BCL2L11) gene using HepaRG (AID 2283473). In outline:
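BCL2L11 transcript levels are measured by Fluidigm qRT-PCR, normalized to three housekeeping genes. HepaRG cultures were plated 48 h, then treated 48 h with test chemical (top 100 uM, half-log, 0.5% DMSO vehicle); curves were fitted bidirectionally against DMSO.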

Read-out in assay [10]: Apolipoprotein A-V (APOA5) gene, APOA5 (gene 116519)
Description: LTEA_HepaRG_APOA5: Life Technologies and Expression Analysis (LTEA) Assay for Apolipoprotein A-V (APOA5) gene using HepaRG (AID 2283474). In outline:
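APOA5 transcript levels were quantified by qRT-PCR, normalized to three housekeeping genes, after 48 h chemical treatment of HepaRG cells (8 points, 100 uM maximum, half-log steps, 0.5% DMSO). Curves fitted in both directions against vehicle.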

Read-out in assay [11]: Apoptosis regulator Bcl-2 (Homo sapiens) (UniProt P10415)
Kind of assay: LTEA_HepaRG_BCL2: Life Technologies and Expression Analysis (LTEA) Assay for Bcl-2 gene using HepaRG (AID 2283475). In outline:
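qRT-PCR read-out (Fluidigm TaqMan) of BCL2 transcript, normalised to three housekeeping genes, after 48 h chemical exposure of HepaRG cells; 8-point half-log series, top 100 uM, 0.5% DMSO vehicle. Gain or loss of signal fitted relative to DMSO baseline.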

Read-out in assay [12]: Bcl-2 (BID) gene, BID (gene 637)
Kind of assay: LTEA_HepaRG_BID: Life Technologies and Expression Analysis (LTEA) Assay for Bcl-2 (BID) gene using HepaRG (AID 2283476). The essentials: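 HepaRG, 48 h exposure, 8-pt half-log series, top 100 uM, 0.5% DMSO vehicle, duplicates. Readout: BID mRNA by TaqMan qRT-PCR; housekeeping-normalized; bidirectional curve fit vs DMSO baseline.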

Read-out in a further assay: Caspase-3 (Homo sapiens) (UniProt P42574)
Description: LTEA_HepaRG_CASP3: Life Technologies and Expression Analysis (LTEA) Assay for cysteine-aspartic acid protease (CASP3) using HepaRG (AID 2283477). In outline:
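Expression of CASP3 was quantified by TaqMan qRT-PCR against three housekeeping genes (ACTB, GAPDH, POLR2A), bidirectionally versus 0.5% DMSO. HepaRG cultures received compounds in duplicate, top 100 uM with half-log steps, for 48 h in serum-free induction medium.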

Read-out in assay [13]: Cytochrome P450 (CYP24A1), CYP24A1 (gene 1591)
Description: LTEA_HepaRG_CYP24A1: Life Technologies and Expression Analysis (LTEA) Assay for Cytochrome P450 (CYP24A1) using HepaRG (AID 2283478). The essentials:
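mRNA of CYP24A1 quantified by TaqMan qRT-PCR (ACTB/GAPDH/POLR2A normalization) after 48 h chemical exposure of HepaRG cells, top concentration 100 uM, half-log steps, 0.5% DMSO vehicle, duplicates. Curves fitted bidirectionally against DMSO baseline.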

Read-out in assay [14]: Cytochrome P450 (CYP1A2), CYP1A2 (gene 1544)
Description: LTEA_HepaRG_CYP1A2: Life Technologies and Expression Analysis (LTEA) Assay for Cytochrome P450 (CYP1A2) using HepaRG (AID 2283479). The essentials: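 CYP1A2 transcript measured by TaqMan qRT-PCR against three housekeeping genes after 48-hour chemical exposure of HepaRG cells. Eight-point half-log series topping at 100 uM in 0.5% DMSO, duplicates; gain or loss fitted relative to vehicle.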

Read-out in assay [15]: cysteine-aspartic acid protease (CASP8), CASP8 (gene 841)
Description: LTEA_HepaRG_CASP8: Life Technologies and Expression Analysis (LTEA) Assay for cysteine-aspartic acid protease (CASP8) using HepaRG (AID 2283480). In outline: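 qRT-PCR readout of CASP8 mRNA, normalized to three housekeeping genes, after 48 h chemical exposure of HepaRG cells; 8-point half-log series, top 100 uM, 0.5% DMSO vehicle. Bidirectional curve fitting against DMSO baseline.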

Read-out in assay [16]: Cytochrome P450 2C19 (Homo sapiens) (UniProt P33261)
Kind of assay: LTEA_HepaRG_CYP2C19: Life Technologies and Expression Analysis (LTEA) Assay for CYP2C19 using HepaRG (AID 2283482). The essentials: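 CYP2C19 transcript levels by qRT-PCR, normalized to three housekeeping genes, in HepaRG cells after 48 h chemical exposure. Eight-point half-log series topping at 100 uM, 0.5% DMSO vehicle. Increases and decreases both fitted against DMSO.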

Read-out in a further assay: CYP2C8 (gene 1558)
Kind of assay: LTEA_HepaRG_CYP2C8: Life Technologies and Expression Analysis (LTEA) Assay for CYP2C8 using HepaRG (AID 2283483). The essentials:
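HepaRG (human liver line), 48 h chemical exposure, 8-pt half-log series from 100 uM, 0.5% DMSO vehicle. Readout: CYP2C8 transcript by qRT-PCR, housekeeping-normalized. Bidirectional fit vs DMSO baseline.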

Read-out in assay [17]: Cytochrome P450 (CYP2B6), CYP2B6 (gene 1555)
Description: LTEA_HepaRG_CYP2B6: Life Technologies and Expression Analysis (LTEA) Assay for Cytochrome P450 (CYP2B6) using HepaRG (AID 2283481). In outline:
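CYP2B6 transcript level quantified by qRT-PCR against three housekeeping genes, fitted bidirectionally relative to DMSO. HepaRG cultures received chemicals for 48 h, 8-point half-log series from 100 uM in 0.5% DMSO, duplicate wells, serum-free induction medium.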

Active and inactive are the calls of the source. The calls were made as follows: active = hit-call score of the fitted dose curve at least 0.9, where 1 is the maximum; inactive = score below 0.9.

Sequence of Apoptosis regulator Bcl-2 (Homo sapiens) (P10415 whole entry, looked up): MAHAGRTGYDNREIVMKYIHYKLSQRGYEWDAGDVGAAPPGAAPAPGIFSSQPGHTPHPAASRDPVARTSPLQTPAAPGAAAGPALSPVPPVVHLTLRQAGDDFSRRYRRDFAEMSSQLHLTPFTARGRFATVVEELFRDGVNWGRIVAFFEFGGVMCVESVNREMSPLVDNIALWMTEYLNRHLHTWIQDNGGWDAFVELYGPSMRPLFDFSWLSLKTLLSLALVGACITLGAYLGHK
Sequence of Broad substrate specificity ATP-binding cassette transporter ABCG2 (Homo sapiens) (Q9UNQ0 whole entry, looked up): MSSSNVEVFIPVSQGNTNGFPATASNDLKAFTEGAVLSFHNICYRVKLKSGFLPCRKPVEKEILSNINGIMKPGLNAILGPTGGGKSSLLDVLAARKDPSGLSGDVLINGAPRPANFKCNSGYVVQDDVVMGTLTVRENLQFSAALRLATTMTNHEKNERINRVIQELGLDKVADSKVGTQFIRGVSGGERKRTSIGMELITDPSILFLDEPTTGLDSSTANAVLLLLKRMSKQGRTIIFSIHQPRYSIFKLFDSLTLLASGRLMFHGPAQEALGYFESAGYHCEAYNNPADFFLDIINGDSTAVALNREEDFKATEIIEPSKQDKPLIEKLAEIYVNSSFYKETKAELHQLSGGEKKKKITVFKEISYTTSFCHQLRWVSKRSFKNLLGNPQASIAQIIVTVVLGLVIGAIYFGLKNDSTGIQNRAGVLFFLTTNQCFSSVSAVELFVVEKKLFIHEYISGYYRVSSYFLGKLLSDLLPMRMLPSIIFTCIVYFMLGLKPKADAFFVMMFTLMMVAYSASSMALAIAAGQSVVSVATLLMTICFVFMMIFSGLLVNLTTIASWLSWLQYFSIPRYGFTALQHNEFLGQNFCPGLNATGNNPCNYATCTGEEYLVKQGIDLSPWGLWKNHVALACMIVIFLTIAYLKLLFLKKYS
Sequence of Cytochrome P450 2C19 (Homo sapiens) (P33261 whole entry, looked up): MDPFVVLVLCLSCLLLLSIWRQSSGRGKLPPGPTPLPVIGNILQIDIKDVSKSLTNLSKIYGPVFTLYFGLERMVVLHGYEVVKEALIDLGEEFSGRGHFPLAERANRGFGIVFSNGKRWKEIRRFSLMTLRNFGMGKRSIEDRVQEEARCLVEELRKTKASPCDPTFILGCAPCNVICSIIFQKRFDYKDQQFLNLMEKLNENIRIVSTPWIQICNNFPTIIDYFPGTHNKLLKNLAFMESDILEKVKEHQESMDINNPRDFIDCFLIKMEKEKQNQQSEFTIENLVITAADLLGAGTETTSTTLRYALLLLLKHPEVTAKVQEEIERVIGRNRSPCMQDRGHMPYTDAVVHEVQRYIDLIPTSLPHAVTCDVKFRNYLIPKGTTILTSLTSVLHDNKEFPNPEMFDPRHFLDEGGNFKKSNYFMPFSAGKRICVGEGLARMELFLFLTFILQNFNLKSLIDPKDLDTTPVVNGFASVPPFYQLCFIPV
Sequence of Caspase-3 (Homo sapiens) (P42574 whole entry, looked up): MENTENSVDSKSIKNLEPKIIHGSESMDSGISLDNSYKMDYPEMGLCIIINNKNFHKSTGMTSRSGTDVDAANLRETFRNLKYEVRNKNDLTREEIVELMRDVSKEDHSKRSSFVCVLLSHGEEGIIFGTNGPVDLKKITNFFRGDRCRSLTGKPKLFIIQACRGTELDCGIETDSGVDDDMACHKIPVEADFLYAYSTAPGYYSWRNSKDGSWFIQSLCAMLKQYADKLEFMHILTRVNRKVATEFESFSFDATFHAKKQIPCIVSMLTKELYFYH

Regarding `c1ccc(N=Nc2ccccc2)cc1`, the result in [1], in [2], in [3], in assay [4], in [5] and in assay [6] was inactive. The outcome (in assay [7]; in assay [8]; in assay [9]; with BCL2L11 (gene 10018); in assay [10]; in [11]) was inactive. In addition, the call (in assay [12]; with Caspase-3 (Homo sapiens); in [13]; in [15]; in assay [16]; with CYP2C8 (gene 1558)) was inactive. Further, the AC50 in [14] is 50 µM (active).
`c1ccc2c(c1)oc1ccccc12`: the result in assay [1], in assay [2], in assay [3], in [4], in [5] and in assay [6] was inactive. Further, the outcome (in assay [7]; in assay [8]; in assay [9]; with BCL2L11 (gene 10018); in [10]; in [11]) was inactive. Moreover, the call (in assay [12]; in the assay with Caspase-3 (Homo sapiens); in assay [15]; in [16]; with CYP2C8 (gene 1558)) was inactive. Moreover, the AC50 in [14] was 50 µM (active); in [17], 0.0679 µM (active).
As for `Nc1ccc(Cl)cc1N`, the concentration at half-maximal activity (AC50) in [1] is 37.3 µM (active); in [4], 27 µM (active); in assay [7], 13.2 µM (active); in assay [9], 22.5 µM (active); with BCL2L11 (gene 10018), 18.9 µM (active); in [10], 16.2 µM (active). Besides, the AC50 was 28.8 µM (active) in assay [11], 0.811 µM (active) in assay [14], 28.6 µM (active) in [16] and 25.1 µM (active) in the assay with CYP2C8 (gene 1558). Also, the outcome in [2], in assay [3], in assay [5], in assay [6], in [8] and in assay [12] was inactive. The result (in the assay with Caspase-3 (Homo sapiens); in [13]; in assay [15]) was inactive.

As usually defined, the AC50 is the midpoint of the concentration-response curve, whichever way the signal moves.

These data come from PubChem BioAssay (EPA / NIEHS).
